USP2a inh: inhibitors of human ubiquitin-specific protease USP2a. 330,000 compounds, 0.01% hits. O75604. Potency, µM (top dose mostly 38.3 µM), usual class: inhibitors. USP2 core, Ub-CHOP2 coupled fluorogenic reporter, 485/531. AID 463254
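USP2 core (10nM final) preincubated 30min RT with compound in 20mM Tris-HCl pH 8.0, 2mM CaCl2, 2mM beta-mercaptoethanol, 0.05% CHAPS; 25nM Ub-CHOP2 plus 25nM reporter substrate added, fluorescence (Ex485/Em531) read after 60min.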
D1 antag: human D1 dopamine receptor antagonism; activity change, negative = inhibition, % at 10 µM; 360,000 compounds, 3.2% hits; HEK293 TREx D1 cells, calcium flux, dopamine EC80; stronger effect = lower value; P21728; AID 504652; in the data active = activity change below about -30%
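Compound effects on dopamine-evoked calcium signalling were measured in tetracycline-induced HEK293 Trex D1 cells. Dopamine at EC80 followed a 180 s compound pre-read, and fluorescence was tracked kinetically for 180 s more.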
Eya2 inh: blocks the phosphatase activity of human Eya2. O00167. recombinant Eya2, OMFP fluorescence dephosphorylation (OMFP is methylfluorescein phosphate). Potency, µM (series often up to 76.9 µM), actives largely listed as inhibitors. 330,000 compounds, 0.006% hits. AID 488837
Target sequence (O00167 whole entry, looked up): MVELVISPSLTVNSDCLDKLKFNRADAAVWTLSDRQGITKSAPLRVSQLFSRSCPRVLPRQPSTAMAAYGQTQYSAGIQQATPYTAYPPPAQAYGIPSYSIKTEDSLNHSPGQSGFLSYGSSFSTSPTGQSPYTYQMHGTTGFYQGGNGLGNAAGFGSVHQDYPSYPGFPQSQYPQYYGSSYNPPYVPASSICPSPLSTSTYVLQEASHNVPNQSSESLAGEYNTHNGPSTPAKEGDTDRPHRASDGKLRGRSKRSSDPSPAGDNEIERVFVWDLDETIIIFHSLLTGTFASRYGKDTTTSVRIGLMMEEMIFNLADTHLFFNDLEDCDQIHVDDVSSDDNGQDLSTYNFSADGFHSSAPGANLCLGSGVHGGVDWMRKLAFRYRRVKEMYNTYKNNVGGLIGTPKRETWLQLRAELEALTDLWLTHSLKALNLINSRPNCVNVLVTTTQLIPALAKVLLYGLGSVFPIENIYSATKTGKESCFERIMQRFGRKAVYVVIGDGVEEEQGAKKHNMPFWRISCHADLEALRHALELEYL
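Eya2 (0.2 uM) preincubated 10 min at ambient with compound, then OMFP substrate added at 50 uM; 10 min reaction in 50 mM HEPES pH 7.5, 50 mM NaCl, 5 uM MgCl2, 0.05% BSA, 1 mM DTT. Fluorescence read at Ex 485/Em 525 nm.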
D1 potentiator: human D1 dopamine receptor positive modulation. HEK293 TREx D1 cells, calcium flux, dopamine EC20 potentiation. potentiation, % at 10 µM. 360,000 compounds, 0.036% hits. AID 504651; in the data active = potentiation above about 30%
GALK inh: galactokinase (human) inhibition; 270,000 compounds, 0.007% hits; P51570; Potency, µM (highest dose often 57.5 µM), most hits filed as inhibitors; Purified GALK, Kinase-Glo residual ATP luminescence
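Human GALK (5 nM) with 35 uM ATP and 100 uM galactose in 20 mM HEPES pH 8.0, 5 mM MgCl2, 60 mM NaCl, 1 mM DTT, 0.01% BSA. After 1 h at room temperature, leftover ATP was read by Kinase-Glo Plus luminescence.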
D1 agonist: activates the human D1 dopamine receptor; P21728; 360,000 compounds, 1% hits; HEK293 T-REx D1 cells, calcium flux, agonist mode; activation, % at 2 µM; in the data active = activation above about 30%
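Inducible HEK293 T-REx D1 cells, force-coupled to calcium signalling, were plated at 4000 cells/well with tetracycline and held overnight at 30 C. After no-wash calcium dye loading, compound-evoked calcium rise over 180 s flagged agonists.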
Numbers stand for hits; - = inactive; ? = inconclusive; . = not tested or not shown; ! = not active in a repeat. Rows were chosen to be rich in hits. Some 3.9% of all compounds tested hit in one or more screens of this group. Unless noted, calls follow the shape of the dose curve; as a rule, active = well fitted inhibition curve with a large enough effect; inconclusive = small, poorly fitted or top-dose-only effect, or effect the other way; inactive = flat fitted curve, though single readings scatter.

SMILES | USP2a inh | D1 antag | Eya2 inh | D1 potentiator | GALK inh | D1 agonist
CC1CCCCN1S(=O)(=O)c1ccc(C(=O)Nc2sc3c(c2C(N)=O)CC(C)(C)NC3(C)C)cc1 (configuration not stated) | . | - | . | - | . | -
CCn1ncc(CN2CCCC(C(=O)Nc3cccc(-c4cc5ccccc5[nH]4)c3)C2)c1C (configuration not stated) | - | -50.9 | - | - | - | 90.6
CN(CC(=O)Nc1ccc(F)c(F)c1F)C(=O)c1ccc(N2CCCC2=O)cc1 | - | . | - | . | . | .
COc1ccc(C(C)(C)C)cc1NC(=O)c1cc(S(=O)(=O)N(C)C)ccc1N1CCCC1 | - | -50.8 | - | - | - | -
C=CCn1c(O)c(N=Nc2ccccc2O)c2ccccc21 | - | - | - | - | . | 40.6
COc1ccc(OC)c(Nc2nc3ccccc3nc2-n2nc(C)cc2C)c1 | . | - | . | - | . | -
CC1=C(C(=O)OC(C)C)C(c2cccs2)C(C(=O)OC(C)C)=C(C)N1 | - | -32.2 | - | - | - | -
Cc1ccc(NC(=O)C[n+]2ccn(C3=C([O-])c4ccccc4C3=O)c2)cc1 | - | -41.2 | - | - | - | -
Cc1ccc2c(=O)cc(C(=O)Nc3cccc(Cl)c3C)oc2c1C | . | - | . | - | . | -
O=C(NCCNc1nccc(C(F)(F)F)n1)c1cccc(C(F)(F)F)c1 | - | -33.9 | - | - | - | -
C#CCOCCOCCOCCNc1nc(N2CCOCC2)nc(N2CCN(C(=O)CCCCCCCCCCNC(=O)[C@@H]([C@H](C)CC)n3cc(CCCCCN)nn3)CC2)n1 | - | - | - | - | . | -
O=S(=O)(c1ccccc1)N1CCN(C(=S)NCCCN2CCOCC2)CC1 | - | -46.3 | - | - | - | -
CCOC(=O)C1CCN(S(=O)(=O)c2ccccc2)CC1 | - | - | - | - | - | -
CCN1/C(=C2\SC(=S)N(Cc3ccccc3)C2=O)Sc2ccccc21 | - | - | - | - | - | -
Nc1cc(-c2ccccc2)c[nH]c1=O | . | - | . | - | . | -
O=C(Nc1nc2c(s1)CCCC2)c1cc(-c2ccccc2)nc2ccccc12 | - | - | - | - | - | 31.9
COc1ccccc1N(CC(=O)NCCSCc1ccccc1)S(=O)(=O)c1ccc(C)cc1 | - | - | ? | - | - | -
O=C(CCC(=O)N1Cc2ccccc2Oc2ncccc21)NCc1cccc(Cl)c1 | . | - | . | - | . | -
CC(=Nc1cccc(C)c1)c1sc2ccccc2c1O | - | - | - | - | - | -
S=C(NCc1ccncc1)Nc1ccc(Cl)c(Cl)c1 | - | -36 | - | - | - | -
CC(C)c1ccc(N(C(=O)c2snc(C(N)=O)c2N)C(C(=O)NCC2CCCO2)c2ccc(N(C)C)cc2)cc1 (configuration not stated) | - | - | - | - | - | 57
Clc1ccc(C2=NN(c3ccccc3)C(c3ccco3)C2)cc1 (configuration not stated) | - | - | - | - | - | -
COc1cc(/C=C/C(=O)N2CCCc3ccccc32)cc(OC)c1OC | - | -32.6 | - | - | - | -
Cc1nn(-c2ccccc2)c(OC(=O)C(C)C)c1Sc1ccc(Cl)cc1 | . | - | . | - | . | -
O=C(CSc1ncc2c(n1)-c1ccc(Cl)cc1N(Cc1ccccc1)S2(=O)=O)Nc1ccccc1C(F)(F)F | . | - | . | - | . | -
SMILES | USP2a inh | D1 antag | Eya2 inh | D1 potentiator | GALK inh | D1 agonist
Cc1ccc(-c2ccc(/C=C(\C#N)C(N)=S)n2C)cc1 | - | -51.1 | - | - | - | -
CC(C)(C)OC(=O)N1CCC(c2c(C(=O)N3CCN(c4ccccc4F)CC3)cnn2C(C)(C)C)CC1 | . | - | . | - | . | -
S=C(Nc1ccc(Cc2ccncc2)cc1)Nc1cccc(Cl)c1 | - | -32 | - | - | - | -
O=S(=O)(c1ccc(-c2cnc(C3CC3)o2)cc1)N1CCN(c2ccc(F)cc2)CC1 | . | - | . | - | . | -
O=C(NC(NC(=S)Nc1cc(Cl)ccc1Cl)C(Cl)(Cl)Cl)c1ccco1 (configuration not stated) | - | -40 | - | - | - | -
CCCNC(=O)c1ccc2c(=O)c(O)c(-c3ccc(F)cc3)[nH]c2c1 | - | -58.6 | ? | - | - | -
Cc1ccc(Cn2ccsc2=NC(=O)COC(=O)C(C)C)cc1 | - | -48 | - | - | - | -
Cc1cc2cc(CNS(=O)(=O)c3ccc4ccccc4c3)ccc2n1C | - | - | - | - | - | -
Cc1ccc(CN2C(=O)C(O)(c3c[nH]c4ccccc34)c3cc(Cl)ccc32)cc1 (configuration not stated) | . | - | . | - | . | -
Cc1cc(C)nc(/N=C(\N)Nc2cccc(OCc3ccccc3)c2)n1 | - | -55 | - | - | - | 66
Cn1c(=O)[nH]c(=O)c2c1nc(Br)n2Cc1ccccc1Cl | - | - | - | - | - | -
COc1ccc(NC(=O)Nc2ccc3c(c2)CCC3)cc1OC | - | - | - | - | - | -
CCOc1cc(CNCCc2ccc(S(N)(=O)=O)cc2)ccc1OCc1ccc(Cl)cc1 | - | -56 | - | - | . | 79
CC(=O)Nc1ccc(NC(=O)CCCn2nc(C)c3sc4ccccc4c3c2=O)cc1 | . | - | . | - | . | -
O=C(CCCN1CCN(c2ccccn2)CC1)c1ccc(F)cc1 | - | -74 | - | - | . | -
O=C(Cc1c(F)c(F)c(F)c(F)c1F)Nc1nc(-c2ccccc2)cs1 | - | - | - | - | - | 36
CCc1ccc(Cn2nnc(C(=O)Nc3ccc(OC)cc3OC)c2N)cc1 | - | - | - | . | - | 33.4
Cc1cc(C)cc(NC(=O)Cc2csc(COc3cccc(C)c3)n2)c1 | . | - | . | - | . | -
COc1cccc(N2C(=O)C(CC(=O)Nc3cccc(F)c3)N(C(C)C)C2=O)c1 (configuration not stated) | . | - | . | - | . | -
O=C(CCc1c[nH]c2ccccc12)NCCc1ccc(Cl)cc1 | - | -33 | - | - | - | -
O=C(Nc1cccc(-n2cnnn2)c1)c1cc(Cl)ccc1Cl | - | -44.1 | - | - | - | -
COc1ccc(CCNc2nc(C)nc3c2nnn3Cc2ccccc2)cc1 | - | -56.7 | - | - | - | -
C/C(=N\NC(=O)c1nnn(-c2nonc2N)c1-c1cccs1)c1ccc(C)cc1 | - | - | - | - | - | 87

Assay outcomes deposited in PubChem by National Center for Advancing Translational Sciences (NCATS).
